In assay [1] the target is Peroxisome proliferator-activated receptor delta (Homo sapiens) (UniProt Q03181). Nature of the assay: qHTS assay to identify small molecule agonists of the peroxisome proliferator-activated receptor delta (PPARd) signaling pathway (AID 743212; calls by dose curve; also: % is scaled to controls: 0 for no effect and ±100 for the full control effect). An outline of the steps:
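Cells expressing a UAS-driven beta-lactamase reporter (PPARd-bla HEK293H) were given test compounds after a 5 h settle and kept at 37 C. Reporter activity was then measured as FRET fluorescence using LiveBLAzer B/G substrate.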

Assay [2] in a line: qHTS assay to identify small molecule antagonists of the peroxisome proliferator-activated receptor delta (PPARd) signaling pathway - cell viability counter screen (AID 743213). Also: nearly all actives have a fitted effect of over 50% in size. Also: potency is read from the fitted curve at half-maximal effect. An outline of the steps:
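Agonist-stimulated (L165041, 300 nM final) HEK293H PPARd UAS-bla cells are exposed to compounds for 17 h at 37 C, and ATP-based luminescence (CellTiter-Glo) from the same wells reports cytotoxicity.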

The nature of assay [3]: qHTS assay to identify small molecule agonists of the farnesoid-X-receptor (FXR) signaling pathway - cell viability counter screen (AID 743218). Also: nearly all actives have a fitted effect of over 45% in size. Also: potency is read from the fitted curve at half-maximal effect. In outline:
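Readout: CellTiter-Glo luminescence, 30 min RT, multiplexed after the FXR-bla FRET reading. HEK 293T FXR-UAS-bla cells received compound 5 h post-plating and were incubated 16 h at 37 C.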

Assay [4] in a line: qHTS assay to identify small molecule antagonists of the farnesoid-X-receptor (FXR) signaling pathway - cell viability counter screen (AID 743221; active = well fitted cell-killing curve with a large enough effect in the repeat runs, not every such curve was filed as active; also: nearly all actives have a fitted effect of over 50% in size; also: potency is read from the fitted curve at half-maximal effect). An outline of the steps: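 CellTiter-Glo, 30 min RT, luminescence; same wells as the LiveBLAzer FRET read. Cells: FXR-UAS-bla HEK 293T. Treatment: compound with chenodeoxycholic acid 50 uM final, 16 h at 37 C.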
The nature of assay [5]: qHTS assay to identify small molecule agonists of the vitamin D receptor (VDR) signaling pathway - cell viability counter screen (AID 743224). Also: nearly all actives have a fitted effect of over 50% in size. Also: potency is read from the fitted curve at half-maximal effect. In outline: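 In parallel with the bla FRET readout, cytotoxicity toward VDR-bla cells after 16 h compound exposure was assessed by CellTiter-Glo, with luminescence recorded after a 30 min room-temperature incubation.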
The nature of assay [6]: qHTS assay to identify small molecule antagonists of the vitamin D receptor (VDR) signaling pathway - cell viability counter screen (AID 743225). Also: nearly all actives have a fitted effect of over 50% in size. Also: potency is read from the fitted curve at half-maximal effect. In outline:
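Cytotoxicity toward the VDR-bla HEK 293T line was scored by ATP-based CellTiter-Glo luminescence, read in the wells already used for the beta-lactamase readout after 16 h compound treatment under 3 nM 1-alpha,25-dihydroxyvitamin D3 stimulation.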

Assay [7] is described as follows: qHTS assay to identify small molecule agonists of the NFkB signaling pathway - cell viability counter screen (AID 1159515; calls by dose curve; also: nearly all actives have a fitted effect of over 55% in size; also: potency is read from the fitted curve at half-maximal effect). In outline: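 Plate 2,000 NFkB-bla ME-180 cells/well; incubate overnight. Add compounds, 5 hr at 37 C. Add FRET substrate, 1.5 hr RT. Add CellTiter-Glo, 30 min RT; read luminescence.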
The nature of assay [8]: qHTS assay to identify small molecule agonists of the endoplasmic reticulum stress response signaling pathway (AID 1159516; active = well fitted activation curve with a large enough effect in the signal ratio in the repeat runs, not every such curve was filed as active; the % refers to the signal ratio; also: % is scaled to controls: 0 for no effect and ±100 for the full control effect). In outline:
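Beta-lactamase expression from the ER stress response element in HeLa reporter cells is quantified with the LiveBLAzer B/G FRET substrate, read at 405 nm excitation after 2 hr at room temperature, following 5 hr compound treatment at 37 C.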

Assay [9] in a line: qHTS assay to identify small molecule antagonists of the retinoid-related orphan receptor gamma (ROR-gamma) signaling pathway - cell viability counter screen (AID 1159520). Also: nearly all actives have a fitted effect of over 50% in size. Also: potency is read from the fitted curve at half-maximal effect. An outline of the steps:
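Tet-on ROR gamma CHO cells (1,000/well) were plated 4 hr, given compounds in DMSO for 2 hr at 37 C, then induced with 1 uM final doxycycline for 16 hr. Viability was read as ATP by CellTiter-Glo luminescence after 30 min.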

In assay [10] the target is Nuclear receptor ROR-gamma (Homo sapiens) (UniProt P51449). In words: qHTS assay to identify small molecule antagonists of the retinoid-related orphan receptor gamma (ROR-gamma) signaling pathway (AID 1159521; also: nearly all actives have a fitted effect of over 50% in size; also: potency is read from the fitted curve at half-maximal effect). In outline:
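Readout: ONE-Glo luciferase luminescence, 30 min at room temperature. System: Tet-on RORγ CHO, RORE-LUC. Sequence: compound 2 h, doxycycline 1 uM final, 16 h at 37 C.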

The nature of assay [11]: qHTS assay to identify small molecule agonists of the AP-1 signaling pathway - cell viability counter screen (AID 1159525; calls by dose curve; also: nearly all actives have a fitted effect of over 55% in size; also: potency is read from the fitted curve at half-maximal effect). In outline:
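Each titration point was normalised to DMSO and tetra n-octyl ammonium bromide controls. The read was Cell Titer Glo luminescence after 30 min at RT, following 5 h compound exposure of ME-180 AP-1-bla cells at 37 °C.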

Assay [12] is described as follows: qHTS assay to identify small molecule agonists of the AP-1 signaling pathway (AID 1159526; calls by dose curve; also: % is scaled to controls: 0 for no effect and ±100 for the full control effect).
Assay [13] deals with Bile acid receptor (Homo sapiens) (UniProt Q96RI1). Nature of the assay: qHTS assay to identify small molecule antagonists of the farnesoid-X-receptor (FXR) signaling pathway (AID 743217; active = well fitted inhibition curve with a large enough effect in the signal ratio in the repeat runs, not every such curve was filed as active; the % refers to the signal ratio; also: % is scaled to controls: 0 for no effect and ±100 for the full control effect). An outline of the steps:
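FRET fluorescence after 2 h room-temperature LiveBLAzer loading gives the readout. Prior step: FXR-bla HEK 293T cells, seeded and incubated 5 h, received test compounds plus 50 uM final CDCA for 16 h at 37 °C.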

The target is the same in assay [14]. In words: qHTS assay to identify small molecule agonists of the farnesoid-X-receptor (FXR) signaling pathway (AID 743220; active = well fitted activation curve with a large enough effect in the signal ratio in the repeat runs, not every such curve was filed as active; the % refers to the signal ratio; also: % is scaled to controls: 0 for no effect and ±100 for the full control effect). In outline:
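FXR-UAS-bla HEK 293T cells carrying a UAS-driven beta-lactamase reporter were plated for 5 h at 37C/5% CO2, then exposed to DMSO-dissolved Tox21 10K compounds for 16 h at 37C. A LiveBLAzer B/G FRET substrate was loaded for 2 h at room temperature before fluorescence reading.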

In assay [15] the target is Vitamin D3 receptor (Homo sapiens) (UniProt P11473). Nature of the assay: qHTS assay to identify small molecule agonists of the vitamin D receptor (VDR) signaling pathway (AID 743222; calls by dose curve; also: % is scaled to controls: 0 for no effect and ±100 for the full control effect). An outline of the steps: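 Following 4 h attachment at 37C, VDR-bla cells (2,000 per well) received DMSO-dissolved compounds or controls. After 16 h incubation, LiveBLAzer B/G FRET substrate was added and fluorescence read 2 h later at room temperature.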
Sequence of Vitamin D3 receptor (Homo sapiens) (P11473 whole entry, looked up): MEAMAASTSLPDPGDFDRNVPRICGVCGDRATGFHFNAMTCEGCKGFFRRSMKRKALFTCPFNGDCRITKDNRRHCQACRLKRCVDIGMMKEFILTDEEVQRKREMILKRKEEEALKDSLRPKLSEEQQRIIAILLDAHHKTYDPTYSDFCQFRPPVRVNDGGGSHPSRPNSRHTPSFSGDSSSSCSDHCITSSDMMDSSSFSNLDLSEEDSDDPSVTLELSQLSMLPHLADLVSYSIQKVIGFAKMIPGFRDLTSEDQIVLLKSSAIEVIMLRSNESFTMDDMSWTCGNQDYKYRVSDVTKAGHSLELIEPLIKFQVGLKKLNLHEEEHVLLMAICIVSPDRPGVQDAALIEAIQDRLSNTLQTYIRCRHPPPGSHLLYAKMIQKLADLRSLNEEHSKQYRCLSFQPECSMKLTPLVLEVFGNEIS

The target is the same in assay [16]. In words: qHTS assay to identify small molecule antagonists of the vitamin D receptor (VDR) signaling pathway (AID 743223; active = well fitted inhibition curve with a large enough effect in the signal ratio in the repeat runs, not every such curve was filed as active; the % refers to the signal ratio; also: potency is read from the fitted curve at half-maximal effect). An outline of the steps: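 After VDR-bla cells are plated and left 4 h at 37C, DMSO-dissolved compounds and 3 nM (final) calcitriol agonist are added. Incubation continues 16 h at 37C; FRET beta-lactamase substrate then develops 2 h at room temperature.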

A short description of assay [17]: qHTS assay to identify small molecule agonists of the peroxisome proliferator-activated receptor delta (PPARd) signaling pathway - cell viability counter screen (AID 743211). Also: nearly all actives have a fitted effect of over 55% in size. Also: potency is read from the fitted curve at half-maximal effect. An outline of the steps: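 Multiplexed format: after the 2 h room-temperature LiveBLAzer B/G FRET step, CellTiter-Glo was added to the same wells. Luminescence after 30 min gave cell viability; compound exposure was 17 h at 37C.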

The target of assay [18] is Peroxisome proliferator-activated receptor delta (Homo sapiens) (UniProt Q03181). In words: qHTS assay to identify small molecule antagonists of the peroxisome proliferator-activated receptor delta (PPARd) signaling pathway (AID 743215; active = well fitted inhibition curve with a large enough effect in the signal ratio in the repeat runs, not every such curve was filed as active; the % refers to the signal ratio). An outline of the steps:
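Fluorescence from cleaved LiveBLAzer B/G FRET substrate (2 h, room temperature) reports PPARd-driven beta-lactamase in HEK293H UAS-bla cells. Cells had been treated 17 h at 37 C with compound plus 300 nM final L165041.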

The nature of assay [19]: qHTS assay to identify small molecule agonists of the endoplasmic reticulum stress response signaling pathway - cell viability counter screen (AID 1159517; calls by dose curve). In outline: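 Cpd-treated ESRE-bla HeLa (5 hr, 37 C) → LiveBLAzer 2 hr RT → CellTiter-Glo 30 min RT → luminescence.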

Several values for one entry are separate records, joined by “and”; a condition that tells them apart may be missing. Equal entries are not always repeated. Records with an inconclusive call do not appear. Some structures have more than one record in an assay (separate samples or runs), and their calls can disagree. Activity calls are given as the source filed them. Unless noted, calls follow the shape of the dose curve; as a rule, active = well fitted curve in the direction sought with a large enough effect in the repeat runs; inconclusive = weak or mixed curves; inactive = no such curve, though single readings can be large; an effect the other way counts as inactive or inconclusive.

Sequence of Peroxisome proliferator-activated receptor delta (Homo sapiens) (Q03181 whole entry, looked up): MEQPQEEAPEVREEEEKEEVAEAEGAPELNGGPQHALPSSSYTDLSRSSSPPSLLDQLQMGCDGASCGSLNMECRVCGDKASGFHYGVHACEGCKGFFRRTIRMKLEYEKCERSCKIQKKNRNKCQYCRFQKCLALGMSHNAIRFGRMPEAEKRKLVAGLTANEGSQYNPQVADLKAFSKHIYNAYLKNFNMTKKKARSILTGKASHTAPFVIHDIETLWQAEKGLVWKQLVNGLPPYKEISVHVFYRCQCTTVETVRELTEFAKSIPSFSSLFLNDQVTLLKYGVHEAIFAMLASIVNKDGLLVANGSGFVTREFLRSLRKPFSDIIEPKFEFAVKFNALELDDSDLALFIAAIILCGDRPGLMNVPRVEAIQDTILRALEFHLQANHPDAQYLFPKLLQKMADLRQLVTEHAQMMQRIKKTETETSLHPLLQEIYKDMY
Sequence of Bile acid receptor (Homo sapiens) (Q96RI1 whole entry, looked up): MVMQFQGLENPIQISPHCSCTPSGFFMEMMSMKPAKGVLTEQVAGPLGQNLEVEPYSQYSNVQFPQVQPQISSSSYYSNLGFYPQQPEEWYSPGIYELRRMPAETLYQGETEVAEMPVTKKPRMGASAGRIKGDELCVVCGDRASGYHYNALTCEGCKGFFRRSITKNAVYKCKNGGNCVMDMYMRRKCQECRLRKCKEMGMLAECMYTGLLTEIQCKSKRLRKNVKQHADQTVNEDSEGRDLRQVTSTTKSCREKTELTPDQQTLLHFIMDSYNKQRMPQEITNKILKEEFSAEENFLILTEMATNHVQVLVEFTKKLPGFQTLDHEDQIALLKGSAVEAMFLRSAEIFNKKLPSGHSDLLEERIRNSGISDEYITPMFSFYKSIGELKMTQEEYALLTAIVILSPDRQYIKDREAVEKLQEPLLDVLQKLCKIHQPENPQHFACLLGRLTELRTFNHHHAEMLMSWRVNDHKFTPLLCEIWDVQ

Take `C[N+](C)(C)CC(=O)[O-]`: the Potency entry in [1], in assay [2], in [3], in assay [4], in assay [5] and in [6] was “inactive” each time. Moreover, the Potency entry in assay [7], in [8], in [9], in [10] and in assay [11] was “inactive” in each case. Also, the call in assay [12] was inactive.
For the compound `CC1=C(C(=O)Nc2ccccc2)SCCO1`, the Potency result in assay [1], in assay [2], in assay [13], in assay [14], in [4] and in assay [16] was “inactive” each time. Further, the Potency entry in assay [5], in [6], in assay [7], in [8], in assay [9] and in [10] was “inactive” each time. Also, the Potency result in assay [11] is “inactive”. The outcome in assay [15] and in [12] was inactive.
Turning to `CC(C)(O)C(=O)Nc1ccc([N+](=O)[O-])c(C(F)(F)F)c1`, the Potency entry in [17], in assay [2], in assay [4], in assay [6], in assay [7] and in [8] was “inactive” in each case. The Potency result in [9] and in assay [11] was “inactive” each time. Further, the compound was classed as inactive in assay [15] and in assay [12]. Also, the Potency in assay [10] is 19.7 µM (active).
On to `Clc1ccccc1-c1nnc(-c2ccccc2Cl)nn1`, for which the Potency result in assay [17], in assay [1], in assay [2], in [18], in assay [3] and in assay [4] was “inactive” each time. In addition, the Potency entry in assay [16], in [6], in assay [7], in assay [8], in assay [9] and in assay [10] was “inactive” each time. Besides, the Potency entry in assay [11] was “inactive”. The call in assay [15] and in assay [12] was inactive.
As for `ClC(Cl)(Cl)c1ccccc1`, the Potency entry in [1], in [2], in assay [13], in assay [3], in assay [14] and in assay [4] was “inactive” throughout. Besides, the Potency result in [16], in [6], in assay [7], in assay [8], in assay [9] and in [10] was “inactive” each time. For the same compound, in assay [11], the Potency entry is “inactive”. The result in assay [15] and in [12] was inactive.
Regarding `NN=C(N)N`, the Potency result in assay [2], in assay [3], in assay [4], in [6], in [7] and in assay [8] was “inactive” each time. The Potency result in assay [9] and in assay [11] was “inactive” in each case. The result in assay [12] was inactive.
As for `CCCCCCCCCC(CC)c1ccc(S(=O)(=O)O)cc1` (stereo not drawn), the Potency in assay [7] is 48.9 µM (active) and 21.3 µM (active); in assay [11], 49.5 µM (active) [middle of 4 runs]. The Potency entry in [9] was “inactive”.
Regarding `O=[N+]([O-])c1ccc(Nc2ccccc2)cc1`, the Potency result is “inactive and 49 µM (active)” in [17]; “inactive and 49 µM (active)” in assay [6]; “inactive and 43.6 µM (active)” in assay [7]. For the same compound, the Potency result in assay [2], in [4], in assay [5], in assay [8], in assay [9] and in assay [11] was “inactive” throughout. Also, the compound was classed as inactive in assay [15] and in assay [12].
As to `CC(C)(c1ccccc1)c1ccc(O)c(C(C)(C)c2ccccc2)c1`, the Potency in [17] is 21.7 µM (active) and 19.5 µM (active); in [2], 34.3 µM (active) and 43.6 µM (active); in [3], 54.9 µM (active); in assay [16], 43.6 µM (active); in assay [5], 19.3 µM (active) and 15.5 µM (active); in assay [6], 30.6 µM (active) and 17.4 µM (active). In addition, the Potency in [7] was 21.7 µM (active) and 21.9 µM (active); in assay [19], 27.3 µM (active) and 27.5 µM (active); in assay [9] it was 48.1 µM (active) and 30.6 µM (active); in assay [10] it was 19.2 µM (active) and 27.3 µM (active); in [11], 12.2 µM (active) and 21.9 µM (active).
On to `C=C(C)C#N`, for which the Potency entry in assay [17], in assay [1], in assay [2], in assay [13], in assay [3] and in assay [14] was “inactive” each time. Besides, the Potency entry in assay [4], in assay [5], in [6], in assay [7], in assay [8] and in assay [9] was “inactive” throughout. The Potency entry in [10] and in assay [11] was “inactive” each time. Moreover, the outcome in assay [15] and in assay [12] was inactive.
In the case of `Oc1ccc(Cl)cc1Cl`, the Potency entry in assay [17], in [1], in assay [2], in assay [13], in assay [14] and in assay [4] was “inactive” throughout. Further, the Potency result in assay [16], in assay [6], in [7], in assay [8], in [9] and in assay [10] was “inactive” in each case. Moreover, the Potency entry in [11] is “inactive”. Moreover, the result in [15] and in assay [12] was inactive.
In the case of `CCC[CH2][Sn]([Cl])([CH2]CCC)[CH2]CCC`, the Potency in [17] is 551 nM (active) and 1.23 µM (active); in assay [2] it was 778 nM (active) and 1.95 µM (active); in assay [3] it was 873 nM (active) and 1.23 µM (active); in assay [4], 1.95 µM (active) and 2.45 µM (active); in assay [6], 618 nM (active) and 3.47 µM (active); in assay [7] it was 1.1 µM (active) and 1.95 µM (active). The Potency in [19] is 1.74 µM (active) and 3.09 µM (active); in assay [9], 1.54 µM (active) and 1.72 µM (active); in [10] it was 194 nM (active) and 686 nM (active); in [11], 873 nM (active) and 1.74 µM (active).
